# Assay results as given in PubChem BioAssay AID1851 (National Center for Advancing Translational Sciences (NCATS), 2009).
# “And” between values parts separate entries of the source, which are not always exact repeats. Identical values can stand only once. Hit rate of the full screen: of about 16,000 compounds, about 5,100 (32%) were called active. Inconclusive results (about 25%) are left out. Calls come from the whole dose curve; as a rule, active = well fitted curve in the direction sought with a large enough effect; inconclusive = small, poorly fitted or top-dose-only effect, or effect the other way; inactive = no such curve, though single readings can be large or run the other way. The list shows a part of the results. A structure can be active in one record and inactive in another.
# Target: Cytochrome P450 3A4 (Homo sapiens) (UniProt P08684)
# Sequence (P08684 whole entry, looked up): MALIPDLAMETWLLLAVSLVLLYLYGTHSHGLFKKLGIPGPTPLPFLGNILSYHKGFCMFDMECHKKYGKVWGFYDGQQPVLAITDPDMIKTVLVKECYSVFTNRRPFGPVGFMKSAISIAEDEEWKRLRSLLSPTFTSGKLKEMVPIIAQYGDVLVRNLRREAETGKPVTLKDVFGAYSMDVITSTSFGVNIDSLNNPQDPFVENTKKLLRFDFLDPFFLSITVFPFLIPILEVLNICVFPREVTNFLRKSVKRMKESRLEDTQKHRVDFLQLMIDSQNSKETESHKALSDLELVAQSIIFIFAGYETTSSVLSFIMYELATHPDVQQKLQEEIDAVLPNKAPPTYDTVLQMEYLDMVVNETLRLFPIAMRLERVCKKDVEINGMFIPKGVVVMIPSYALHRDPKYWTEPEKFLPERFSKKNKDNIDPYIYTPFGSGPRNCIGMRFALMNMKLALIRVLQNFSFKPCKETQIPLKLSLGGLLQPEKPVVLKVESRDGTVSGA
# Experiment: Cytochrome panel assay with activity outcomes
# Settings: recombinant CYP, pro-luciferin dealkylation, luminescence, p450-cyp3a4; series mostly up to 57.1 µM; activity, negative = inhibition: at the top concentration
# % is set by controls: 0 for no effect and ±100 for the full control effect.
SMILES,"activity, negative = inhibition",AC50
CCCCN1C(=O)/C(=C/c2ccc(N(C)C)cc2)C(=O)N(Cc2ccco2)C1=O,-12% [at 2.29 µM] (inactive),–
CC1(C)CCC(C)(C)c2c1ccc(O)c2Cc1c(O)ccc2c1C(C)(C)CCC2(C)C,-26.4% [at 11.4 µM] (inactive),–
O[C@@H]1[C@H](O)[C@H]2[C@@H](O)CCN2C[C@@H]1O,-12.5% (inactive),–
CO[C@H]1C=C2CCN(C)[C@@H]2[C@@H]2c3cc4c(cc3C(=O)O[C@H]21)OCO4,-22.2% [at 25.6 µM] (inactive),–
Cc1nccc2c1[nH]c1ccccc12,–,inactive and 3.98 µM (active)
CCN(CCCl)Cc1ccccc1Br,-11.1% (inactive),–
CC(=O)OC1N=C(c2ccccc2)c2cc(Br)ccc2N(C)C1=O (stereo not given),-28.2% (inactive),–
COCCCn1c(N)c(C(=O)Nc2sc3c(c2C(=O)OC)CCCC3)c2nc3ccccc3nc21,–,15.8 µM (active)
COC(=O)[C@@H]1c2cc3c(c(O)c2[C@@H](O)C[C@]1(C)O)C(=O)c1c(O)cc2c(c1C3=O)O[C@H]1O[C@@]2(C)[C@@H](O)[C@H](N(C)C)[C@H]1O,-12% [at 11.4 µM] (inactive),–
CCCN1CCc2cc(O)cc3c2[C@H]1Cc1ccc(O)c(O)c1-3,-22.6% (inactive),–
O=C(Nc1cccc(F)c1)N1CCCC2(CCN(C(=O)Oc3ccccc3)CC2)C1,–,15.8 µM (active)
COC(=O)[C@H](N)CCCN=C(N)N[N+](=O)[O-],3.46% (inactive),–
COc1ccc2[nH]cc(CCN)c2c1,-6.61% (inactive),–
Cc1ccc(S(=O)ON2CCC(C(=O)O)(c3ccccc3)CC2)cc1 (stereo not given),-0.254% [at 11.4 µM] (inactive),–
Nc1nc(N)c(N=Nc2ccc([As](=O)(O)O)cc2)c(=O)[nH]1,8.58% [at 11.4 µM] (inactive),–
Cn1cc(C(=O)C(=O)N[C@H]2CN3CCC2CC3)c2ccccc21,-12.3% (inactive),–
Clc1cc(I)cc(Cl)c1NC1=NCCN1,-27.3% (inactive),–
c1ccc2c([C@@H]3CCN(CCN4CCOCC4)C3)c[nH]c2c1,-4.68% [at 11.4 µM] (inactive),–
CC[C@]1([C@H]2O[C@@H]([C@@H]3O[C@](O)(CO)[C@@H](C)C[C@H]3C)C[C@H]2C)CC[C@@H]([C@]2(C)CC[C@@]3(C[C@@H](O)[C@@H](C)[C@@H]([C@H](C)[C@H](OC)[C@H](C)C(=O)O)O3)O2)O1,-4.62% [at 25.6 µM] (inactive),–
CN(CCc1ccc(Cl)c(Cl)c1)[C@H]1CCCC[C@H]1N1CCCC1,–,12.6 µM (active)
O=C1N[C@@]2(CN3CCC2CC3)C(=O)N1CN(Cc1ccccc1)c1ccccc1,1.78% [at 11.4 µM] (inactive),–
C[C@]12CC[C@@H]3C(=CCc4cc(O)ccc43)[C@@H]1CCC2=O,–,10 µM (active)
CC(C)N[C@@H](C)Cc1ccc(I)cc1,-6.5% (inactive),–
CC(C)CN1CCCC2(CCN(C(=O)c3ccncc3)CC2)C1,–,12.6 µM (active)
COC1=CC(=O)O[C@@H](/C=C\c2ccccc2)C1,inactive,–
CCCCC1(CCCC)C(=O)NC(=Nc2cccc(C)c2)NC1=O,–,12.6 µM (active)
COC(=O)[C@@H](N)CCCN=C(N)N[N+](=O)[O-],inactive,–
C[C@H]1C(=O)O[C@@H]2CCN3CC=C(COC(=O)[C@@](C)(O)[C@@]1(C)O)[C@H]23,-3.99% [at 25.6 µM] (inactive),–

SMILES,"activity, negative = inhibition",AC50
Cc1ccc(C2CC(=O)C(C=NCCN3CCN(C(=O)Cc4ccccc4)CC3)=C(O)C2)cc1 (stereo not given),–,3.16 µM (active)
c1cncc(CNCCN2CCNCC2)c1,-5.07% [at 11.4 µM] (inactive),–
Cc1cc(NC(=O)CCC(=O)N2CCC3(CC2)OCCO3)no1,17.2% (inactive),–
O=C(O)C[C@H]1NCc2cc3ccccc3nc21,-6.42% [at 11.4 µM] (inactive),–
C[C@@]12CC[C@H]3[C@H](CC=C4C[C@@H](O)CC[C@@]43C)[C@@H]1CC[C@@H]2N(CCO)CCO,12.7% [at 11.4 µM] (inactive),–
C[C@H](N)[C@@H](O)c1ccccc1,0.449% [at 25.6 µM] (inactive),–
C=C(C)[C@H]1CC[C@]2(C(=O)O)CC[C@]3(C)[C@@H](CC[C@H]4[C@@]5(C)CC[C@@H](O)C(C)(C)[C@@H]5CC[C@@]43C)[C@H]12,-20.4% [at 25.6 µM] (inactive),–
c1ccc(N2CC3(CCNCC3)C2)cc1,-19% (inactive),–
CS(=O)(=O)O[C@H]1CN2CCC1CC2,-6.57% [at 11.4 µM] (inactive),–
CNCCc1ccc(O)c(O)c1,-18.3% (inactive),–
CCCCN1C(=O)C(C2c3ccccc3C(=O)N2Cc2ccccc2)C(=O)NC1=S (stereo not given),–,2.51 µM (active)
COc1ccc(NC(=O)N2CCCC3(CCN(C(=O)Oc4ccccc4)CC3)C2)cc1,–,12.6 µM (active)
CCN1CCN(S(=O)(=O)c2ccc(Cl)nc2)CC1,-12.9% (inactive),–
N[C@@H](Cn1cc(I)c(=O)[nH]c1=O)C(=O)O,-21.8% (inactive),–
CN1CCc2cccc(Cl)c2CC1,-2.46% (inactive),–
CCN(CC)C1=NC(=[N+](CC)CC)c2ccccc21,21.8% (inactive),–
CCOC(=O)C1=C(C)OC(N)=C(C#N)C12C(=O)N(C)c1ccccc12 (stereo not given),–,6.31 µM (active)
CC[C@]1(c2cccc(O)c2)CCCCN(C)C1,-9.23% [at 25.6 µM] (inactive),–
O=S(=O)(O)/C(=C\c1ccccc1)c1ccccc1 (tested in a mixture with another compound),-11.7% [at 11.4 µM] (inactive),–
Cc1nc2sccc2c(=O)n1-c1ccccc1Cl,4.91% [at 2.29 µM] (inactive),–
O=C(O)[C@@H]1C[C@H]1[C@@H](NP(=O)(c1ccccc1)c1ccccc1)c1ccccc1,-0.397% (inactive),–
O=C(CNS(=O)(=O)c1cccs1)N1CCC2(CC1)OCCO2,-9.14% (inactive),–
N#CCCN,-6.05% (inactive),–
C[C@]12CC[C@H]3c4ccc(O)cc4CC[C@@H]3[C@H]1CC[C@@H]2OP(=O)(O)O,0.528% [at 11.4 µM] (inactive),–
CC(C)CCC[C@@H](C)[C@@H]1CC[C@@H]2[C@H]3CC[C@H]4C[C@@H](N)CC[C@@]4(C)[C@@H]3CC[C@]21C,0.227% [at 11.4 µM] (inactive),–
NP(N)(=O)NC(=O)c1ccc(F)cc1,-7.05% (inactive),–
COc1ccc(C(=O)O[C@H]2CC[C@@]3(C)[C@H]4CC[C@H]5[C@]3(C[C@]3(O)[C@H]6CN7C[C@H](C)CC[C@H]7[C@](C)(O)[C@]6(O)[C@H](O)C[C@]53O)O[C@]24O)cc1OC,-3.45% [at 11.4 µM] (inactive),–
